# In PubChem BioAssay (NCI):
# About 83,000 compounds went through this panel and 20% of them were active in at least one assay; those are over-represented in the sample as a whole.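 Treatment: one concentration, 48 hours, 96-well format. Scoring: percent growth, with anything below 10 considered active.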 Unmarked numbers belong to inactive results. The source made the active and inactive calls.
# Test system: T-47D breast
# Experiment: NCI-60 one-dose screen, 48 h (100 = growth as untreated, 0 = no growth, -100 = all killed)
# Conditions: 10 µM
# Procedure: Growth inhibition of the T-47D human tumor cell line is measured as a screen for anti-cancer activity. Cells are grown in 96 well plates and exposed to the test compound for 48 hours. Compounds are tested at a single concentration, which is 10^-5 M for most compounds. The reported endpoint is percent growth (GI% or GIPRCNT), where numbers from 0 - 100% represent growth inhibition, and numbers from -100% - 0 represent cell death. For example, a value of 40 represents 60% growth inhibition. A value of 0 means no net growth occurred over the course of the experiment. A value of -40 indicates 40% of cells at the beginning of the experiment died by the end of the experiment. A value of -100 means all cells are dead at the end of the experiment.
# NCI-60 Human Tumor Cell Lines Screen was performed using the standard one-dose NCI protocol, which is described in more detail at https://dtp.cancer.gov/discovery_development/nci-60/default.htm.
# Compounds with GIPRCNT values below 10 were considered active. Activity score was based on GIPRCNT using the following formula: […]
# Score is 0 for GIPRCNT values of 100 or above, 50 for GIPRCNT values of 0, and 100 for GIPRCNT values of -100.
row,Compound,growth
1,COC(=O)C[C@](O)(CCC(C)C)C(=O)O[C@@H]1C(OC)=C[C@]23CCCN2CCc2cc4c(cc2[C@H]13)OCO4,-24% (active)
2,CC1=C2C(=C[C@@](C)(COP(=O)(Oc3ccccc3)Oc3ccccc3)[C@@H]2O)C(=O)[C@@](C)(O)C12CC2,-47.8% (active)
3,CC12OOC(C)(OO1)C2CCC(=O)NCCNc1ccnc2cc(Cl)ccc12 (stereo not given),80.8%
4,COC(=O)c1ccc(-n2cc(CCCN(CCNc3ccnc4cc(Cl)ccc34)C(=O)CCC(=O)O[C@@H]3O[C@@H]4OC5(C)CC[C@H]6[C@H](C)CC[C@@H]([C@H]3C)[C@@]46OO5)nn2)cc1,37.6%
5,CC(C)C[C@H](NC(=O)CNC(=O)C[C@H]1O[C@@H]2OC3(C)CC[C@H]4[C@H](C)CC[C@@H]([C@H]1C)[C@@]24OO3)B(O)O,-32.8% (active)
6,COc1cc(OC)c(S(=O)(=O)N(CCCl)CCCl)cc1C(=O)/C=C/c1ccc(C)cc1,88%
7,C#CCCCN(CCNc1ccnc2cc(Cl)ccc12)C(=O)CCC(=O)O[C@@H]1O[C@@H]2OC3(C)CC[C@H]4[C@H](C)CC[C@@H]([C@H]1C)[C@@]24OO3,27.9%
8,CC12OOC(C)(OO1)C2CCC(=O)NCCCNc1ccnc2cc(Cl)ccc12 (stereo not given),40%
9,CC(=O)Oc1ccccc1C(=O)[Se]C(=NC(C)C)NC(C)C,-45.6% (active)
10,C[C@H]1[C@H](OC(=O)CCC(=O)N(CCCc2cn(-c3ccc(CN4CCOCC4)cc3)nn2)CCNc2ccnc3cc(Cl)ccc23)O[C@@H]2OC3(C)CC[C@H]4[C@H](C)CC[C@@H]1[C@@]24OO3,25.4%
11,O=C(/C=C/c1ccco1)c1nc2ccccc2n1Cc1ccc(F)cc1,18%
12,CC[C@]12C=CCN3CC[C@@]4(c5ccc(OC)cc5N(C)[C@H]4[C@@](O)(C(=O)OC)[C@@H]1OC(=O)CCCC[P+](c1ccc(C)cc1)(c1ccc(C)cc1)c1ccc(C)cc1)[C@@H]32,-64.5% (active)
13,COc1ccc2cc([C@H](C)C(=O)[Se]CCC#N)ccc2c1,12%
14,O=C(/C=C/c1ccc(Cl)cc1Cl)c1nc2ccccc2n1Cc1ccc(Br)cc1,44.4%
15,COCCOCCOCCOc1ccc(-n2cc(-c3ccc(O[C@H]4O[C@@H]5OC6(C)CC[C@H]7[C@H](C)CC[C@@H]([C@H]4C)[C@@]57OO6)cc3)nn2)cc1,17.3%
16,COCCOCCOCCOc1ccc(-n2cc(CCCN(CCNc3ccnc4cc(Cl)ccc34)C(=O)CCC(=O)O[C@@H]3O[C@@H]4OC5(C)CC[C@H]6[C@H](C)CC[C@@H]([C@H]3C)[C@@]46OO5)nn2)cc1,20.6%
17,CCC[Se]C(=O)c1ccc(C(=O)[Se]CCC)s1,30%
18,C[C@H]1[C@H](OC(=O)CCC(=O)N(CCCc2cn(-c3ccc(C#N)cc3)nn2)CCNc2ccnc3cc(Cl)ccc23)O[C@@H]2OC3(C)CC[C@H]4[C@H](C)CC[C@@H]1[C@@]24OO3,32.1%
19,CC[C@@]12CC(C(=O)OC)=C3Nc4cc5c(cc4[C@@]34CCN(C[C@H]3O[C@H]31)[C@@H]24)[C@@H]1[C@H](O5)[C@@H](O)[C@@]2(CC)CC(C(=O)OC)=C3Nc4cc(OC)ccc4[C@@]34CCN1[C@@H]24,25.7%
20,C[C@H]1[C@H](OC(=O)CCC(=O)N(CCCc2cn(-c3ccc([N+](=O)[O-])cc3)nn2)CCNc2ccnc3cc(Cl)ccc23)O[C@@H]2OC3(C)CC[C@H]4[C@H](C)CC[C@@H]1[C@@]24OO3,37.1%

row,Compound,growth
1,C[C@H]1[C@@H](Oc2ccc(-c3cn(-c4ccnc5cc(Cl)ccc45)nn3)cc2)O[C@@H]2OC3(C)CC[C@H]4[C@H](C)CC[C@@H]1[C@@]24OO3,25.6%
2,C[C@H]1[C@H](OC(=O)CCC(=O)Nc2cnccn2)O[C@@H]2OC3(C)CC[C@H]4[C@H](C)CC[C@@H]1[C@@]24OO3,22.1%
3,C=CCN=C([Se])NC(=O)c1ccc2c(c1)OCO2,96.6%
4,CC(C)N=C([Se])NC(=O)c1cccs1,79.4%
5,O=C(/C=C/c1ccccc1Cl)c1nc2ccccc2n1Cc1ccc(F)cc1,-66.9% (active)
6,O=C(/C=C/c1ccc(Cl)cc1Cl)c1nc2ccccc2n1Cc1ccc(F)cc1,27.2%
7,COC(=O)CCn1c(-c2ccc(-n3cc(-c4ccc(O[C@H]5O[C@@H]6OC7(C)CC[C@H]8[C@H](C)CC[C@@H]([C@H]5C)[C@@]68OO7)cc4)nn3)cc2)nc2ccccc21,14.9%
8,CC(=C\C(=O)Oc1ccc2c3c1OC1C(O)CCC4(O)C(C2)N(CC2CCC2)CCC314)/C=C1\CCCc2ccccc21 (stereo not given),24.4%
9,CCOC(=O)C1=C(Nc2ccccc2)C(=O)OC12C(=O)Nc1ccccc12 (stereo not given),110%
10,Cc1ccc2[nH]c(=S)n(-c3ccc(F)cc3)c(=O)c2c1,93.5%
11,N#C[Se]CC(=O)Nc1cccc(C(F)(F)F)c1,51%
12,CN(C)CCc1cn(C2CCC2)c2cccc(O)c12,69.9%
13,C=CC[Se]C(=O)c1cncc(C(=O)[Se]CC=C)c1,-42.2% (active)
14,COc1ccc(OC)c(/C=C/C(=O)c2nc3ccccc3n2Cc2ccc(F)cc2)c1,10.5%
15,C#CC[Se]C(=O)c1ccc(C(=O)[Se]CC#C)s1,88.8%
16,CC12OOC(C)(OO1)C2CCC(=O)OCCNc1ccnc2cc(Cl)ccc12 (stereo not given),16.5%
17,CC(=O)Oc1ccccc1C(=O)NC([Se])=NC1CCCCC1,-9.49% (active)
18,COC(=O)C[C@](O)(CCCC(C)C)C(=O)O[C@H]1C(OC)=C[C@@]23CCCN2CCc2cc4c(cc2[C@@H]13)OCO4,2.21% (active)
19,O=C(NC([Se])=NC1CCCCC1)c1ccccc1,46%
20,CC[C@]12C=CCN3CC[C@@]4(c5ccc(OC)cc5N(C)[C@H]4[C@@](O)(C(=O)OC)[C@@H]1OC(=O)CCC[P+](c1ccc(F)cc1)(c1ccc(F)cc1)c1ccc(F)cc1)[C@@H]32,10.4%
